38 compounds from PubChem BioAssay (Tox21) can be followed below.

“And” between values parts separate entries of the source, which are not always exact repeats. Equal values may be shown once. Inconclusive results are not listed. A call without a number means that no potency is given here. The source made the active and inactive calls. The call rests on the fitted dose curve; in most records, active means well fitted cell-killing curve with a large enough effect in the repeat runs; inconclusive means weak or mixed curves, or effect the other way; inactive means flat fitted curve, though single readings scatter.
Potency means the concentration at half of the fitted maximal effect.

The experiment in a line: qHTS assay to identify small molecule antagonists of the constitutive androstane receptor (CAR) signaling pathway - cell viability counter screen (AID 1224837). Further: nearly all actives have a fitted effect of over 45% in size. To be noted: HepG2-CYP2B6-hCAR viability, CellTiter-Fluor, 23 h, co-treated with 50 nM CITCO; series mostly up to 92.4 µM. Put shortly:
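HepG2 cells stably carrying hCAR and CYP2B6-2.2kb reporter, stimulated with 50 nM CITCO and compounds at 15 concentrations for 23 h at 37 C. Viability measured by CellTiter-Fluor fluorescence.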
Regarding `O=C(O)c1cn(-c2ccc(F)cc2)c2cc(N3CCNCC3)c(F)cc2c1=O`, the Potency result was “inactive”.

For `CCCCC(CC)COC(=O)CC(C(=O)OCC(CC)CCCC)S(=O)(=O)O` (stereo not drawn), the Potency result is “inactive”.

With `NC(N)=Nc1nc(CSCC/C(N)=N/S(N)(=O)=O)cs1`, the Potency entry was “inactive”.

Consider `O=C(Oc1ccccc1)c1ccccc1O`, for which the Potency result was “inactive”.

Take `CCN1CCCC1CNC(=O)c1cc(S(=O)(=O)CC)c(N)cc1OC` (stereo not drawn): the Potency entry is “inactive”.

Consider `OCC(CO)N[C@H]1C[C@](O)(CO)[C@@H](O)[C@H](O)[C@H]1O`, for which the Potency entry is “inactive”.

Regarding `CCCCCCCCCCCCCC[P+](CCCC)(CCCC)CCCC`, the Potency is 17.1 µM (active) and 27.3 µM (active).

`O=C(O)c1cccc(C(=O)O)c1`: the Potency entry was “inactive”.

As to `CC(=O)N[C@@H](CS)C(=O)O`, the Potency entry was “inactive”.

For the compound `CC1COC(=O)O1` (stereo not drawn), the Potency entry is “inactive”.

On to `c1cc(C(c2ccc(OCC3CO3)cc2)C(c2ccc(OCC3CO3)cc2)c2ccc(OCC3CO3)cc2)ccc1OCC1CO1` (stereo not drawn), for which the Potency entry was “inactive”.

Take `NC(N)=NC(=O)Cc1c(Cl)cccc1Cl`: the Potency entry is “inactive”.

Turning to `CCCC(=O)c1ccccc1`, the Potency entry was “inactive”.

Regarding `C=C(C)C1CC=C(C)C(OC(C)=O)C1` (stereo not drawn), the Potency result is “inactive”.

With `CC(C)(C)NCC(O)COc1ccccc1OCC1CCCO1` (stereo not drawn), the Potency result was “inactive”.

On to `COC(=O)[C@H]1[C@H]2C[C@@H]3c4[nH]c5cc(OC)ccc5c4CCN3C[C@H]2C[C@@H](OC(=O)c2cc(OC)c(OC)c(OC)c2)[C@@H]1OC`, for which the Potency entry is “inactive”.

For the compound `c1ccc2n[nH]nc2c1`, the Potency entry is “inactive”.

`CC(=O)OCCOCCOCCOC(C)=O`: the Potency result is “inactive”.

In the case of `COC(=O)/C=C/c1ccccc1`, the Potency entry is “inactive”.

For `Cc1scc2c1N(C(=O)CN1CCN(C)CC1)c1ccccc1NC2=O`, the Potency result is “inactive”.

Consider `Oc1c(Cl)cc(Cl)c(Cl)c1Cc1c(O)c(Cl)cc(Cl)c1Cl`, for which the Potency is 9.44 µM (active).

As to `Nc1nc2ccccc2[nH]1`, the Potency result was “inactive”.

Take `CCN(CC)C(=S)SSC(=S)N(CC)CC`: the Potency is 273 nM (active) and 249 nM (active) and 211 nM (active).

As to `NCCCCCC(=O)O`, the Potency entry is “inactive”.

Consider `CC(C)(C)c1ccc(O)c(C(C)(C)C)c1`, for which the Potency entry was “inactive”.

As for `CCC(C)(C)C(=O)O[C@H]1C[C@@H](C)C=C2C=C[C@H](C)[C@H](CC[C@@H]3C[C@@H](O)CC(=O)O3)[C@H]21`, the Potency result is “inactive”.

For the compound `O=C(O)CCc1ccccc1`, the Potency result was “inactive”.

Regarding `OCCN1CCNCC1`, the Potency result is “inactive”.

As for `[Cl][In]([Cl])[Cl]`, the Potency entry is “inactive”.

`CC[C@H]1CN2CCc3cc(OC)c(OC)cc3[C@@H]2C[C@@H]1C[C@H]1NCCc2cc(OC)c(OC)cc21`: the Potency is 27.4 nM (active) and 133 nM (active).

`CC(C)CCOC(=O)c1ccc(N(C)C)cc1`: the Potency result was “inactive”.

Regarding `Cc1cc(C2(c3cc(C)c(O)cc3C)OS(=O)(=O)c3ccccc32)c(C)cc1O`, the Potency is 24.3 µM (active) and 19.3 µM (active).

`CCOC(=O)C(C)C(C)=O` (stereo not drawn): the Potency entry was “inactive”.

`CC(C)(C)c1cc(C(C)(C)C)c(O)c(C(C)(C)C)c1`: the Potency entry was “inactive”.

As for `CCC[C@H](N[C@@H](C)C(=O)N1[C@H](C(=O)O)C[C@@H]2CCCC[C@@H]21)C(=O)OCC`, the Potency result was “inactive”.

Take `CC(COc1ccccc1)N(CCCl)Cc1ccccc1` (stereo not drawn): the Potency entry is “inactive”.

In the case of `O=C1CC2(CCCC2)CC(=O)N1CCCCN1CCN(c2ncccn2)CC1`, the Potency result is “inactive”.

On to `O=c1n(CC2CO2)c(=O)n(CC2CO2)c(=O)n1CC1CO1` (stereo not drawn), for which the Potency is 60.8 µM (active) and 54.5 µM (active).
